# High-throughput results (PubChem BioAssay)
# MCF10A rerep – inducers of DNA re-replication in MCF 10A breast cells; Potency, µM (titrated, usually from 46.1 µM), inactives show top-dose activity, positive = re-replication, usual class: activators; AID 624296; MCF 10A DNA re-replication, Hoechst nuclear intensity, 48 h; hit rate 2.9% among 350,000; further: potency means the concentration at half of the fitted maximal effect; % of control where 0% means no effect; nearly all actives have a fitted effect of over 50% in size
# DT40 TDP1 no CPT – qHTS for Inhibitors of human tyrosyl-DNA phosphodiesterase 1 (TDP1): qHTS in cells in absence of CPT; DT40 Tdp1-/- hTDP1 cells, no CPT, ATP luminescence, 48 h; hit rate 15% among 420,000; Potency, µM (highest dose often 46.2 µM), for the others: top-dose activity change, negative = growth inhibition, actives largely listed as inhibitors; further: potency means the concentration at half of the fitted maximal effect; on the % scale 0 is the no-effect control and ±100 the full control effect; nearly all actives have a fitted effect of over 55% in size
#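 Cells were dispensed at 400 per well, compounds added by pin tool, plates incubated ≥48 hr at 37 °C, then CellTiter-Glo added for 30 min at room temperature before luminescence reading. Line: DT40 Tdp1-/- complemented with hTDP1; camptothecin omitted.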
# SW480 rerep – inducers of DNA re-replication in SW480 colon cancer cells | SW480 DNA re-replication, Hoechst DNA content imaging, 48 h | Potency, µM (doses to about 46.1 µM), for the others: top-dose re-replication activation, most hits filed as activators | hit rate 1.8% among 340,000; further: potency means the concentration at half of the fitted maximal effect; % of control where 0% means no effect; nearly all actives have a fitted effect of over 55% in size
#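 250 cells/well; 23 nL cpd via pin tool; 48 hr, 37 C, 5% CO2; Hoechst 40 min; imager read of total nuclear intensity, ex 405/em 500-530 nm.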
# Chronic BCR inh – blocks chronic active B-cell receptor signaling. ABC-DLBCL IkBa-CBG/CBR reporter, luminescence ratio, 4 h. Potency, µM (highest dose often 46.1 µM), for the others: at the highest dose activity change, negative = inhibition, hits mostly inhibitors. hit rate 0.05% among 340,000; active means well fitted inhibition curve with a large enough effect in the signal ratio, with a control signal flat, not every such curve was filed as active; inconclusive means small, poorly fitted or top-dose-only effect, or effect the other way, or a change in a side signal; the % refers to the signal ratio;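 further: potency means the concentration at half of the fitted maximal effect; plate controls were basal doxycycline-induced cells for no effect and cells given 10 µM MG132 for full effect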
#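 TMD8 ABC-DLBCL cells carrying doxycycline-inducible green luciferase fused to IkappaBalpha plus unfused red luciferase were exposed to compounds (up to 46 uM) for 4 hrs at 37C. Activity came from the overlap-corrected green/red luminescence ratio.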
# TDP1 cell CPT – growth inhibition of DT40 Tdp1-/-;hTDP1 cells with camptothecin (screen for TDP1 inhibitors); chicken DT40 Tdp1-/-;hTDP1 cells + 20 nM CPT, ATP luminescence, 48 h; Potency, µM (doses to about 46.2 µM), for inactives: at the highest dose activity change, negative = growth inhibition, usual class: inhibitors; hit rate 12% among 420,000; further: potency means the concentration at half of the fitted maximal effect; on the % scale 0 is the no-effect control and ±100 the full control effect; nearly all actives have a fitted effect of over 55% in size
#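 Chicken DT40 Tdp1-/- cells stably complemented with human TDP1 were seeded at 400 cells/well in medium containing 20 nM camptothecin, exposed to pin-transferred compounds, and grown at 37 °C for at least 48 hr. Viability was read as ATP luminescence.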
# IL-1B inflam inh – inflammasome signaling inhibition, IL-1 beta readout. THP-1 LPS/ATP IL-1B secretion, AlphaLISA, 16 h; stronger effect = lower value. hit rate 4.7% among 360,000. AID 743279. activity change, % at 57.5 µM; in the data active means activity change below about -50%; inconclusive means mostly about -30% to -49%; further: on the % scale 0 is the no-effect control and ±100 the full control effect
#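 Secreted IL-1B measured by AlphaLISA bead assay after 16 h compound exposure of THP-1 cells; compounds (final up to 57.5 uM) added 1 h before LPS (250 ng/mL) and ATP (1.25 mM) stimulation; lower signal means less secretion.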
# Numbers without * were called inactive; ? = inconclusive; . = no result shown; [ ] = remark or other dose. The list is not random: actives were taken first. Their share in the collection is about 19%. Unless noted, the call rests on the fitted dose curve; in most records, active means well fitted curve in the direction sought with a large enough effect; inconclusive means small, poorly fitted or top-dose-only effect, or another doubt; inactive means no such curve, though single readings can be large; an effect the other way counts as inactive or inconclusive.
SMILES,MCF10A rerep,DT40 TDP1 no CPT,SW480 rerep,Chronic BCR inh,TDP1 cell CPT,IL-1B inflam inh
COc1cc(-c2[nH]ncc2CN2CCSCC2)cc(OC)c1OC,5%,15µM*,4%,?,?,102
Cc1cc2c(c(=O)n1-c1ccccc1)C1O[C@](c3ccsc3)(Cc3cc(C#N)ccc31)O2,.,.,.,25%[9.22 µM],.,.
CCOc1ccc(CCNC(=O)c2ccc(-n3c(C)cc4c3CCC(C)C4)cc2)cc1OCC (stereo not drawn),.,15µM*,.,.,15µM*,.
CSc1ccc(CN2CCC(CO)(Cc3ccc(Cl)cc3)CC2)cc1,?,18µM*,?,3%,?,-94*
COc1cccc(NC(=O)C(C)(C)C)c1,-7%,-9%,-6%,3%,-4%,27
Cc1ccc2oc3c(c(=O)c2c1)C(c1ccc(O)cc1)N(CCCN(C)C)C3=O (stereo not drawn),.,15%,.,.,-11%,.
Cc1ccc(S(=O)(=O)NC(C(=O)Oc2cc3oc(=O)cc(C)c3cc2Cl)C(C)C)cc1 (stereo not drawn),4%,?,10%,?,-3%,-21
O=C(/C=N/O)Nc1ccc2sc3ccccc3c2c1,11%,?,-139%,8%,6%,-100*
CCN(C(=O)Cn1c(=O)n2nc(CCn3nc(C)cc3C)nc2c2ccccc21)c1cccc(C)c1,-7%,-23%,4%,-2%,-22%,-15
CC(C)(C)NC(=O)C(c1ccccc1F)n1c(=O)c(-c2ccccc2)nc2ccccc21 (stereo not drawn),.,?,.,.,?,-4
Cn1c(Cl)c(/C=N/OC(=O)c2ccccc2Cl)c2ccccc21,-3%,?,-4%,-7%,-22%,-7
CC(=O)C1=C(c2ccc(Br)cc2)C(=O)c2ccccc2C1=O,7.3µM*,1.5µM*,8.2µM*,?,1.3µM*,-97*
CCOC(=O)C(C)Oc1c(Br)cc(C2NC(=O)NC(C)=C2C(C)=O)cc1OCC (stereo not drawn),-1%,-7%,-11%,-1%,-7%,21
CCc1ccc(NS(=O)(=O)c2c(C)nc3sc(CC)nn3c2=O)cc1,17%,13µM*,-24%,-15%,?,19
CCN(CC)Cc1c(NC(=O)c2ccccc2)sc(C)c1C,-1%,?,10%,-3%,-4%,-19
COc1ccc(-n2c3c(cc(C(=O)Nc4cccc(C)n4)c2=O)C(=O)CC(C)(C)C3)cc1,-3%,-4%,-9%,?,-2%,21
O=C(COC(=O)c1ccncc1)c1ccc(Br)cc1,1%,-4%,-4%,6%,-4%,13
CC(C)OC(=O)c1cc(C(=O)OC(C)C)cc([N+](=O)[O-])c1,.,-7%[92.5 µM],.,.,5%[92.5 µM],.
CNC[C@@H]1OCc2ccccc2-c2ccccc2C(=O)N([C@H](C)CO)C[C@@H]1C,.,1%,.,.,-7%,3
O=C(CCC(=O)N1CCOc2ccc(Cl)cc21)NCCCN1CCC(Cc2ccccc2)CC1,-1%,18µM*,7%,?,?,-1
CC(=O)Nc1ccc(C(=O)N2CCOCC2c2cc(C(=O)NCc3ccccc3)no2)cc1 (stereo not drawn),.,-14%,.,.,-5%,18
COc1ccc(S(=O)(=O)N(CC(=O)Nc2cc(Cl)ccc2C)Cc2ccccc2)cc1OC,.,?,.,.,15µM*,.
CCN(CC)c1nc2ccccc2c(N)c1-c1ccccc1,?,21µM*,-5%,?,13µM*,-27
Cc1cccc(Cn2c(=O)n(-c3ccc(CC(=O)NCc4ccco4)cc3)c(=O)c3sccc32)c1,?,15µM*,?,5µM*,26µM*,-13
Cc1ccc2ccccc2c1C(O)c1ncc(-c2ccc(F)cc2)[nH]1 (stereo not drawn),.,?,.,.,?,19
SMILES,MCF10A rerep,DT40 TDP1 no CPT,SW480 rerep,Chronic BCR inh,TDP1 cell CPT,IL-1B inflam inh
Cc1ccc(S(=O)(=O)N2CCCC2C(=O)OCc2ccco2)cc1 (stereo not drawn),?,21µM*,?,5%,15µM*,-20
Cc1ccc(/C(O)=C/C(=O)C(=O)NC23CC4CC(CC(C4)C2)C3)cc1,16%,13µM*,-9%,7%,?,-14
CC(C)(C)c1cc2nc(NCc3cccc(Cl)c3)ccn2n1,.,16µM*,.,.,18µM*,-19
O=C(CCS(=O)(=O)Cc1ccccc1)Nc1nc2c(s1)CCCC2,-5%,26µM*,-14%,?,?,58
Cn1c(=O)c2cc(NC(=O)NCc3ccc(F)cc3)ccc2n1C,.,-14%,.,.,-10%,-12
O=[N+]([O-])c1ccccc1/C=N\N1CCN(c2ccccc2)CC1,14%,?,1%,-23%,0%,-19
C[N+](C)(C)CCN1C(=O)c2ccccc2C1=O,.,-17%,.,.,-4%,0
CC1=C(C(=O)N2CCOCC2)CC(CC(=O)NCCc2ccccn2)C(=O)N1Cc1ccccc1 (stereo not drawn),.,2%,.,.,-2%,0
CN(c1ccccc1)S(=O)(=O)c1ccc(C(=O)N2CCN(c3ccccc3)CC2)cc1,.,-13%,.,.,-2%,7
O=C(c1ccc([N+](=O)[O-])cc1)N1CCN(Cc2ccccc2)CC1,-4%,-12%,-2%,3%,-12%,19
CSc1ccccc1NC(=O)CCS(=O)(=O)c1nc(-c2ccc3c(c2)OCO3)cc(C(F)(F)F)n1,.,18µM*,.,.,8.2µM*,.
NC(Cc1ccc(C(F)(F)F)cc1)c1csc(Nc2ccc(S(N)(=O)=O)cc2)n1 (stereo not drawn),.,21µM*,.,.,13µM*,?
CCc1ccccc1NC(=O)Cn1ccn(Cc2ccccc2)c(=O)c1=O,.,-8%,.,.,2%,.
Cc1ccc([N+](=O)[O-])cc1N=Nc1c(-c2ccc([N+](=O)[O-])cc2)[nH]n(C(N)=S)c1=O,3%,2.9µM*,8%,?,8.2µM*,?
O=C(NCCCN1CCN(c2ccccc2F)CC1)Nc1ccc(F)cc1,4%,?,-1%,4%,?,-15
O=C(Nc1ccc(F)c(Cl)c1)c1cc(C2CCCCN2C(=O)CCCc2ccccc2)on1 (stereo not drawn),.,18µM*,.,.,?,-7
CCCOc1ccc(C(=O)C(CN2CCOCC2)c2ccccc2)cc1 (stereo not drawn),18µM*,8.2µM*,11µM*,?,13µM*,-97*
Cc1nc2ccccc2c(=O)n1NC(=O)c1ccc(Cl)c(Cl)c1,1%,-20%,-31%,1%,-4%,0
CCC(c1nnnn1C1CCCC1)N1CCN(c2cccc(OC)c2)CC1 (stereo not drawn),-11%,16µM*,10%,-6%,?,-3
